# Assay results reported in PubChem BioAssay.
# Calls of active or inactive are those of the source. Unless noted, no rule for the calls is given here.
# Tests used:
# [1] = A549 cell viability effects, profiling panel, calcein-AM fluorescence, 48 h, basal (AID 1162); settings: higher = more signal; also: test concentration not given here
# [2] = adipocyte viability effects, profiling panel, cell-based, 3T3-L1 adipocytes, calcein-AM fluorescence, 48 h, basal (AID 1163); settings: 3T3-L1 adipocytes viability, higher = more signal; also: test concentration not given here
# [3] = HepG2 cell viability effects, profiling panel, calcein-AM fluorescence, 48 h, basal (AID 1164); settings: higher = more signal; also: test concentration not given here
# [4] = MM1S cell viability effects, profiling panel, calcein-AM fluorescence, 48 h, basal (AID 1165); settings: higher = more signal;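 also: viability of MM1S multiple myeloma cells under basal unstimulated conditions; test concentration not given here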
# [5] = basal RPMI8226 viability, no added stimulus, profiling panel, cell-based, calcein-AM fluorescence, 48 h, PK04 Diversity Set (AID 1166); settings: RPMI8226 myeloma viability, higher = more signal;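 also: cells grown under basal conditions without added stimulus; test concentration not given here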
# [6] = basal HepG2 mitochondrial membrane potential changes, profiling panel, cell-based, JC-1 fluorescence, 24 h, 100 nL compound (AID 1167); settings: higher = more signal; also: test concentration not given here
# [7] = basal 3T3-L1 adipocyte mitochondrial potential changes, profiling panel, cell-based, JC-1 fluorescence, 3T3-L1 adipocytes, 24 h, 100 nL compound (AID 1168); settings: JC-1 mitochondrial fluorescence, higher = more signal, called active from +8 up or from −8 down; also: test concentration not given here
# [8] = basal RPMI8226 mitochondrial membrane potential changes, profiling panel, cell-based, JC-1 fluorescence, 24 h, 100 nL compound (AID 1169); settings: RPMI8226 myeloma, JC-1 mitochondrial potential fluorescence, higher = more signal; also: test concentration not given here
# [9] = basal MM1S mitochondrial membrane potential changes, profiling panel, cell-based, JC-1 fluorescence, 24 h, 100 nL compound (AID 1170); settings: higher = more signal; also: test concentration not given here
# [10] = A549 lung cancer cell viability effects, profiling panel, resazurin fluorescence, 24 h, PK04 Diversity Set (AID 1171); settings: higher = more signal, called active from +8 up or from −8 down; also: test concentration not given here
# [11] = HepG2 liver cancer cell viability effects, profiling panel, resazurin fluorescence, 24 h, PK04 Diversity Set (AID 1172); settings: higher = more signal; also: test concentration not given here
# [12] = basal S. cerevisiae growth modulation, no modifier, primary screen, OD600, strain BY4716, 24 h, basal condition (AID 1173); settings: OD600, 24 h, higher = more signal, called active from +8 up or from −8 down
# [13] = MM1S myeloma cell viability, profiling panel, resazurin fluorescence, basal, 24 h, PK04 Diversity Set (AID 1174); settings: higher = more signal, called active from +8 up or from −8 down;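 also: MM1S multiple myeloma cell line; test concentration not given here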
# [14] = molecular target: Dihydroorotate dehydrogenase (quinone), mitochondrial (Plasmodium falciparum (isolate 3D7)) (UniProt Q08210); assay: PfDHODH enzyme inhibitors, primary screen, biochemical, C-terminal His tag, absorbance 600 nm (AID 1175); settings: DCIP absorbance 600 nm, higher = more signal, called active from +8 up or from −8 down;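 also: recombinant parasite enzyme with a five histidine tag at its C terminus; test concentration not given here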
# [15] = P. aeruginosa biofilm formation inhibitors, primary screen, strain PAO1, LB-PBS medium, absorbance 600 nm (AID 1176); also: test concentration not given here; settings: P. aeruginosa PAO1 growth/biofilm, A600, 12 h; higher = more signal
# [16] = S. cerevisiae RM11-1a growth modifiers, primary screen, strain RM11-1a, OD600, basal, 24 h (AID 1177); settings: OD600, 24 h, higher = more signal, called active from +8 up or from −8 down;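 also: cultures grown under basal conditions with no added stressor; test concentration not given here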
# [17] = E. coli acrAB mutant growth effects, primary screen, E. coli filamentation inducers, strain DRC39, OD650, 24 h (AID 1178); settings: higher = more signal, called active from +8 up or from −8 down;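 also: growth measured as culture turbidity by optical density at 650 nm; test concentration not given here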
# [18] = E. coli acrAB mutant growth effects, primary screen, E. coli filamentation inducers, strain DRC39, OD650, 48 h (AID 1179);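 also: screen aims at cell division blockers that make cells filament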; settings: E. coli DRC39 delta-acrAB growth, higher = more signal, called active from +8 up or from −8 down
# [19] = RPMI8226 myeloma cell viability, profiling panel, resazurin fluorescence, basal, 24 h, PK04 Diversity Set (AID 1180); settings: higher = more signal;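 also: RPMI8826 multiple myeloma cell line at 5000 cells per well; test concentration not given here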
# [20] = molecular target: E3 ubiquitin-protein ligase XIAP (Homo sapiens) (UniProt P98170); assay: XIAP binders, primary screen, biophysical, small-molecule microarray, fluorescence 635 nm (AID 1181); settings: small-molecule microarray binding, higher = more signal;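 also: score merges 667 nm emission and signal to noise over triplicate slides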
# Sequence of E3 ubiquitin-protein ligase XIAP (Homo sapiens) (P98170 whole entry, looked up): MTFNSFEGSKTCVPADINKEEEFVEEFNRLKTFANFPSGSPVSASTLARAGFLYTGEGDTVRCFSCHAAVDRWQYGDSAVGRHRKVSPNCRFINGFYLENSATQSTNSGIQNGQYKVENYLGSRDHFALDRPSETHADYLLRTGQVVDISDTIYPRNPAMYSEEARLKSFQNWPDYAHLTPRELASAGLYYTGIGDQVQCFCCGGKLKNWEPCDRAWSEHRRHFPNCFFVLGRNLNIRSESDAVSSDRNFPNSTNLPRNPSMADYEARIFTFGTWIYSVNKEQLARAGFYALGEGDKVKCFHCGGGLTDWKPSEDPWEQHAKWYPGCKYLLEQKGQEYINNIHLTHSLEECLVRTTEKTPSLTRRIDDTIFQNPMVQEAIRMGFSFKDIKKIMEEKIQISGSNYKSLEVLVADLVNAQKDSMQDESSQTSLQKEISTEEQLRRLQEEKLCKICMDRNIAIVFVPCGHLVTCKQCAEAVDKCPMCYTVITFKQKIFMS
# Sequence of Dihydroorotate dehydrogenase (quinone), mitochondrial (Plasmodium falciparum (isolate 3D7)) (Q08210 whole entry, looked up): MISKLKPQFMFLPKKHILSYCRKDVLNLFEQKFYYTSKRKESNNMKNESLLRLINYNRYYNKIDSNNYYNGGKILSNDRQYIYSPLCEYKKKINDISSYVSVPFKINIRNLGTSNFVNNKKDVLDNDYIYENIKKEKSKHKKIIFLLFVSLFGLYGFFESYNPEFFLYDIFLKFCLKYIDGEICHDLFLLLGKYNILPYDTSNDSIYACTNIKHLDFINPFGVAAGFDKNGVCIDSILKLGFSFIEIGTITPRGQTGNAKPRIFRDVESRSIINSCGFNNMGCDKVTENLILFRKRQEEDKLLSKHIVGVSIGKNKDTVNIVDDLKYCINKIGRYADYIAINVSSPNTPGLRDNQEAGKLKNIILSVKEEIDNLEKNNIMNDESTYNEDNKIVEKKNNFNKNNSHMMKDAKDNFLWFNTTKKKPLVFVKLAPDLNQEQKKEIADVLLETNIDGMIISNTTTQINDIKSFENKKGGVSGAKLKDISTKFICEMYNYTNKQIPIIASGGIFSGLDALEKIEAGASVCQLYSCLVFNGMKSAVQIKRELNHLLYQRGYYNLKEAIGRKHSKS
SMILES,z-score [1],z-score [2],z-score [3],z-score [4],z-score [5],z-score [6],z-score [7],z-score [8],z-score [9],z-score [10],z-score [11],z-score [12],z-score [13],composite z-score [14],z-score [15],z-score [16],z-score [17],z-score [18],z-score [19],composite z-score [20]
CCCCC(O)C1C=CC2C(=O)N(C)C(=O)C2N1N1CCCCC1 (stereo not given),-1.19,-0.579,-0.267,-0.73,-0.173,-1.59,-0.686 (inactive),0.135,-0.026,-0.377 (inactive),-1.12,1.96 (inactive),-1.5 (inactive),1.23 (inactive),0.971 (inactive),1.64 (inactive),-0.83 (inactive),-0.412 (inactive),-1.9,0.547
O=c1cccc(-c2ccccc2Cl)o1,0.586,0.528,0.614,-1.04,0.0055,-0.98,-0.428 (inactive),-0.103,0.304,-0.0719 (inactive),-0.611,-2.25 (inactive),-0.111 (inactive),-0.316 (inactive),-0.0043 (inactive),-0.234 (inactive),-0.366 (inactive),-0.608 (inactive),-0.698,-0.0999
CCOC(=O)C[C@H]1[C@H](OC(=O)c2cc3ccccc3oc2=O)[C@@H](NC(=O)CC(C)C)c2cc(OCCCO)ccc2N1C(=O)c1ccccc1,-0.276,1.52,0.314,0.117,-0.0793,1.14,0.9 (inactive),-0.882,0.915,-1.33 (inactive),-0.683,-1.9 (inactive),0.338 (inactive),-2.94 (inactive),-1.39 (inactive),-0.544 (inactive),1.94 (inactive),1.08 (inactive),-0.0988,-0.117
CC(C)CCC[C@@H](C)[C@H]1CC[C@@]2(C)C3=C(CC[C@]12C)[C@@]1(C)CC[C@H](OC(=O)c2ccc(C(F)(F)F)nc2)C(C)(C)C1CC3 (stereo not given in full),0.351,0.806,0.717,0.18,0.79,0.726,-0.215 (inactive),0.483,-0.263,-0.0879 (inactive),0.305,-0.473 (inactive),0.175 (inactive),-1.08 (inactive),0.188 (inactive),-2.03 (inactive),0.634 (inactive),0.762 (inactive),0.605,-0.161
CC(C)NC(=O)[C@@H]1c2ccccc2C(=O)N(C(C)C)[C@H]1c1ccc(CO)cc1,0.772,0.0383,1.8,0.333,0.947,1.59,-0.423 (inactive),-0.104,-0.952,0.842 (inactive),1.02,-0.37 (inactive),0.537 (inactive),0.654 (inactive),-0.397 (inactive),0.0971 (inactive),0.494 (inactive),0.671 (inactive),0.135,-0.398
CCCCN1CC=CC23O[C@@H]4C=CCOC(=O)[C@@H]4[C@H]2C(=O)N(CCCCCCO)[C@@H]3C1=O (stereo not given in full),0.327,-1.36,0.215,0.546,0.569,-0.71,-0.228 (inactive),0.76,-0.12,-0.499 (inactive),-0.556,0.0518 (inactive),0.0626 (inactive),-0.838 (inactive),-0.112 (inactive),-0.55 (inactive),0.272 (inactive),0.25 (inactive),-0.386,0.245
COCCOC(=O)N1C(=O)[C@@]2(c3cc(C#CC4(O)CCCCCC4)ccc31)[C@H](C(=O)Nc1nc3ccccc3s1)[C@H]1C(=O)O[C@H](c3ccccc3)[C@H](c3ccccc3)N1[C@@H]2c1ccc(OCCO)cc1,-0.593,1.47,-0.15,-1.83,-2.56,-3.3,-0.438 (inactive),-0.635,-1.18,0.566 (inactive),-0.0451,1.16 (inactive),-0.584 (inactive),0.901 (inactive),2.69 (inactive),3 (inactive),-0.451 (inactive),-0.976 (inactive),-0.523,0.0073
CCOC(=O)C1=CC[C@@H](c2ccc(C(F)(F)F)cc2)N(S(=O)(=O)c2ccc(C)cc2)[C@H]1c1ccccc1,-0.664,-1.01,0.0691,-2.36,-1.95,-1.59,0.154 (inactive),-1.11,-3.18,0.138 (inactive),-0.333,0.062 (inactive),-2.34 (inactive),-0.296 (inactive),-0.0601 (inactive),-0.258 (inactive),-0.604 (inactive),-0.126 (inactive),-5.04,-0.278
CC(C)CN1C(=O)[C@@]2(c3ccc([N+](=O)[O-])cc3)CC(=O)N(C3CCCCC3)[C@@H]2c2ccc(CO)cc21,-0.651,0.16,-0.403,0.246,0.0529,0.0665,-0.339 (inactive),0.603,-0.214,-0.881 (inactive),-0.321,0.669 (inactive),-0.248 (inactive),-13.6 (active),0.292 (inactive),0.488 (inactive),0.0743 (inactive),0.922 (inactive),-0.323,0.119
